Where “and” joins values, the source holds several entries; their conditions need not be identical. Equal entries are not always repeated. Records with an inconclusive call do not appear. Entries that show only a call come without a potency. Calls of active or inactive are those of the source. Calls come from the whole dose curve.
Key:
[1] = Cytotoxicity counterscreen for inhibitors of SARS-CoV-2 cell entry (AID 1645845); note: nearly all actives have a fitted effect of over 50% in size
Outline: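 HEK293-ACE2 cells (Expi293F stably expressing human ACE2) seeded overnight, then compound for 1 h plus 48 h at 37C. Viability as ATP content by luminescence; normalized to wells with cells and media-only wells.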

[2] = Primary qHTS to identify inhibitors of SARS-CoV-2 cell entry (AID 1645846); conditions: activity change, negative = inhibition: at 57.1 µM (top of the series) unless noted; note: nearly all actives have a fitted effect of over 45% in size; note: potency is the fitted concentration of half-maximal effect
Outline: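 HEK293 cells stably expressing human ACE2, pre-treated 1 h with compound, then infected with MLV particles pseudotyped with Wuhan-Hu-1 spike (C-terminal 19-aa truncation). Luciferase luminescence after 48 h at 37 °C, normalised to spike PP and bald PP.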

SMILES | Potency [1] | Potency [2] | activity change, negative = inhibition [2] | activity change, negative = cytotoxicity [1]
CC(O)COc1ccccc1 (stereo not drawn) | inactive | inactive |  | 
C#CCN(C)Cc1ccccc1 | inactive | inactive |  | 
C[N+]1(CC2COC(c3ccccc3)(c3ccccc3)O2)CCCCC1 (stereo not drawn) | inactive |  | 1.26% [at 27.1 µM] | 
CCCCCCc1ccc(O)cc1O | inactive |  | -11.8% | 
COc1cc([C@H]2Oc3cc([C@H]4Oc5cc(O)cc(O)c5C(=O)[C@@H]4O)ccc3O[C@@H]2CO)ccc1O | inactive |  | -12.9% | 
CCCc1nc(C)c2c(=O)[nH]c(-c3cc(S(=O)(=O)N4CCN(CC)CC4)ccc3OCC)nn12 | inactive |  | -31% and -14% | 
CC(=O)OCC1=C(C(=O)O)N2C(=O)[C@@H](NC(=O)CSc3ccncc3)[C@H]2SC1 | inactive | inactive |  | 
C[C@H](CCC(=O)O)[C@H]1CC[C@H]2[C@@H]3C(=O)C[C@@H]4CC(=O)CC[C@]4(C)[C@H]3CC(=O)[C@]12C | inactive | inactive |  | 
N#Cc1cc(NC(=O)C(=O)O)c(Cl)c(NC(=O)C(=O)O)c1 | inactive |  | 1.2% | 
C[C@@H]1CCC[C@H](C)N1CCCC(O)(c1ccccc1)c1ccccn1 (stereo partly drawn) | inactive |  | -1.1% | 
CC(C)COCC(CN(Cc1ccccc1)c1ccccc1)N1CCCC1 (stereo not drawn) | inactive | 14.1 µM (active) |  | 
Cn1c(=O)c2c(ncn2C)n(C)c1=O | inactive |  | 0.143% and -10.1% | 
CCOC(=O)OC(C)OC1=C(C(=O)Nc2ccccn2)N(C)S(=O)(=O)c2ccccc21 (stereo not drawn) | inactive | inactive |  | 
N[C@@H](CSCCCO)C(=O)O | inactive | inactive |  | 
C#C[C@]1(O)CC[C@H]2[C@@H]3CCC4=CC(=O)CC[C@@H]4[C@H]3CC[C@@]21C | inactive |  | 3.31% | 
OCCN1CCN(CCCN2c3ccccc3C=Cc3ccccc32)CC1 | inactive |  | -17.2% | 
Nc1ccc(S(=O)(=O)Nc2cnc3ccccc3n2)cc1 | inactive | inactive |  | 
NC(=O)C1(N2CCCCC2)CCN(CCCC(=O)c2ccc(F)cc2)CC1 | inactive |  | 3.21% | 
CCC1Nc2cc(Cl)c(S(N)(=O)=O)cc2S(=O)(=O)N1 (stereo not drawn) | inactive | inactive |  | 
CC(C)Cc1ccc(C(C)C(=O)OCc2ccccn2)cc1 (stereo not drawn) | inactive |  | -13.1% | 

SMILES | Potency [1] | Potency [2] | activity change, negative = inhibition [2] | activity change, negative = cytotoxicity [1]
CC(=O)Nc1ccc(S(=O)(=O)Nc2ccc([N+](=O)[O-])cc2)cc1 | inactive | inactive |  | 
Cc1c(C)c2c(c(C)c1OC(=O)CCC(=O)OCCO)CC[C@@](C)(CCC[C@H](C)CCC[C@H](C)CCCC(C)C)O2 | inactive | 28.2 µM (active) |  | 
CCOC(=O)Nc1ccc(NCc2ccc(F)cc2)nc1N | inactive |  | -22.5% | 
CC(=O)Oc1ccc(C(c2ccc(OC(C)=O)cc2)c2ccccn2)cc1 | inactive | inactive |  | 
COc1ccc2c(c1)c(CC(=O)OCC(=O)O)c(C)n2C(=O)c1ccc(Cl)cc1 | inactive | inactive |  | 
CCN(CCCCOC(=O)c1ccc(OC)c(OC)c1)C(C)Cc1ccc(OC)cc1 (stereo not drawn) | inactive | 14.1 µM (active) |  | 
C[C@@H](C1=C(CCN(C)C)Cc2ccccc21)c1ccccn1 | inactive |  | -25.9% | 
O=C(O)CCNC(=O)c1ccccc1 | inactive | inactive |  | 
CC(=O)[C@@]1(O)CC[C@H]2[C@@H]3C[C@H](C)C4=CC(=O)CC[C@]4(C)[C@H]3CC[C@@]21C | inactive | inactive |  | 
Cc1cccc(C)c1NC(=O)C(C)N (stereo not drawn) | inactive |  | 4.4% | 
COc1ccccc1N1CCN(CC(O)COc2cccc3ccccc23)CC1 (stereo not drawn) | inactive |  | -24.9% and -27.1% | 
C/C(=N/NC(=O)c1ccncc1)C(=O)O | inactive |  | -2.02% | 
CCN[C@@H]1C[C@H](N)[C@@H](OC2OC(CN)=CCC2N)[C@H](O)[C@H]1O[C@H]1OC[C@](C)(O)[C@H](NC)[C@H]1O (stereo partly drawn) |  |  | 42.9% [at 0.702 µM] | 0.776% [at 0.702 µM] (inactive)
CCOC(=O)[C@H](CCc1ccccc1)N[C@H]1CCc2ccccc2N(CC(=O)O)C1=O | inactive |  | -24.9% | 
O=C(O)CCC(=O)c1ccc(-c2ccccc2)cc1 | inactive | inactive |  | 
CCOC(=O)c1ccc(OC(=O)CCCCCN=C(N)N)cc1 | inactive | inactive |  | 
CN(C)CCCN1c2ccccc2Sc2ccccc21 | inactive | 14.1 µM (active) |  | 
CN1[C@@H]2CC[C@H]1CC(NC(=O)n1c(=O)[nH]c3ccccc31)C2 (stereo partly drawn) | inactive | inactive |  | 
CNC(=O)Oc1ccc2c(c1)[C@]1(C)CCN(C)[C@@H]1N2C | inactive | inactive |  | 

From PubChem BioAssay (NCATS)
